The values below come from PubChem BioAssay (Tox21).

For assay [1], the target named is Luciferin 4-monooxygenase (Photinus pyralis) (UniProt P08659). In words: qHTS assay to identify small molecule inhibitors of firefly luciferase (AID 1224835). Also: nearly all actives have a fitted effect of over 25% in size. Also: potency is read from the fitted curve at half-maximal effect. A digest of the protocol:
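Biochemical qHTS: compounds run as interplate titrations against purified firefly enzyme, with D-luciferin and ATP each at its KM concentration. Light output recorded by CCD imaging.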
For orientation: Quantitative high-throughput screening tests each substance at several concentrations.

A short description of assay [2]: qHTS assay to identify small molecule agonists of the constitutive androstane receptor (CAR) signaling pathway - cell viability counter screen (AID 1224836). Also: nearly all actives have a fitted effect of over 45% in size. In a few lines:
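Compound titrations (15 concentrations) went onto HepG2-CYP2B6-hCAR cells 4 h after seeding, alongside PK11195 at a final 0.75 uM; a 23 h, 37 C/5% CO2 incubation preceded CellTiter-Fluor viability measurement.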

A short description of assay [3]: qHTS assay to identify small molecule antagonists of the constitutive androstane receptor (CAR) signaling pathway - cell viability counter screen (AID 1224837). Also: nearly all actives have a fitted effect of over 45% in size. In a few lines:
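CITCO at 50 nM final was added alongside compounds (15 concentrations) to double-stable hCAR/CYP2B6-2.2kb HepG2 cells. Following 23 hr at 37 C, cell viability was quantified by CellTiter-Fluor fluorescence intensity.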

Assay [4] concerns the target Nuclear receptor subfamily 1 group I member 3 (Homo sapiens) (UniProt Q14994). In words: qHTS assay to identify small molecule agonists of the constitutive androstane receptor (CAR) signaling pathway (AID 1224839). Also: nearly all actives have a fitted effect of over 15% in size. Also: potency is read from the fitted curve at half-maximal effect. A digest of the protocol: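 In this screen, CAR-driven CYP2B6 promoter activity is measured by luminescence in HepG2-CYP2B6-hCAR cells after 24 h with test compounds and 0.75 uM PK11195 (final concentration).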

Assay [5] is described as follows: qHTS assay to identify small molecule antagonists of the estrogen related receptor signaling pathway with the pleiotropic PPARgamma coactivator (PGC) from Tox21 10K library - cell viability counter screen (AID 1224840; active = well fitted cell-killing curve with a large enough effect in the repeat runs, not every such curve was filed as active; also: nearly all actives have a fitted effect of over 40% in size). In a few lines:
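Readout: fluorescence intensity from CellTiter-Fluor after 30 min at 37 C/5% CO2. Preceded by 17.5 h treatment of PGC/ERR cells with DMSO-dissolved compounds, added 6 h post-seeding.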

A short description of assay [6]: qHTS assay to identify small molecule agonists of the hypoxia (HIF-1) signaling pathway - cell viability counter screen (AID 1224844; calls by dose curve; also: nearly all actives have a fitted effect of over 50% in size). A digest of the protocol: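 In this counter screen, HRE-bla ME-180 cell viability after 17 hrs of compound exposure at 37C was read by CellTiter-Glo luminescence, multiplexed with the beta-lactamase reporter measurement.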
Assay [7] in a line: qHTS assay to identify small molecule agonists of H2AX (AID 1224845; active = well fitted activation curve with a large enough effect in the signal ratio in the repeat runs, not every such curve was filed as active; the % refers to the signal ratio). A digest of the protocol:
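Wild-type CHO-K1 cells, plated overnight, exposed 3hr at 37C to 15 concentrations (0.76% DMSO final). Lysed, then HTRF anti-pH2AX (S139) cryptate and anti-H2AX-d2 antibodies, 24 hr room temperature; 665/620 nm emission read.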

The nature of assay [8]: qHTS assay to identify small molecule agonists of the hypoxia (HIF-1) signaling pathway (AID 1224846; active = well fitted activation curve with a large enough effect in the signal ratio in the repeat runs, not every such curve was filed as active; the % refers to the signal ratio). In a few lines: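 ME-180 HRE-bla reporter cells; compounds in DMSO, 17 h at 37C; read-out beta-lactamase via CCF4-AM FRET.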
The nature of assay [9]: qHTS assay to identify small molecule agonists of H2AX - cell viability counter screen (AID 1224847; calls by dose curve; also: top concentration of the series differs between compounds; nearly all actives have a fitted effect of over 30% in size). In a few lines:
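Read-out: CellTiter-Glo luminescence, 30 min RT. Cells: wild-type CHO-K1, 1000/well, 10% FBS, plated overnight at 37C. Treatment: 15 concentrations, 3 hr, 37C, 0.76% DMSO.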

A short description of assay [10]: qHTS RealTime-Glo MT Cell Viability Assay in HEK293 cells - 32 hour (AID 1224868). Also: nearly all actives have a fitted effect of over 50% in size. Also: potency is read from the fitted curve at half-maximal effect. A digest of the protocol:
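Viability tracked continuously by luminescence as live cells reduce a prosubstrate for NanoLuc; HEK293 cells preincubated 5 h, compound-treated at 37 C, and read at 0, 8, 16, 24, 32 and 40 h.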

Assay [11] can be described thus: A CellTox Green Cytotoxicity Assay to monitor cytotoxicity in HEK293 cells - 0 hour (AID 1224869). Also: nearly all actives have a fitted effect of over 50% in size. In a few lines: (§1)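 Real-time, in one plate: 600 HEK293 cells/well with dead-cell DNA dye, pinned compound after 5 h, 37 C incubation over 40 h; viable cells give no appreciable fluorescence.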
Assay [12] is described as follows: qHTS RealTime-Glo MT Cell Viability Assay in HepG2 cells - 40 hour (AID 1224870). Also: nearly all actives have a fitted effect of over 50% in size. In a few lines:
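HepG2 cells (600/well) mixed with RealTime-Glo MT reagent, settled 5 h at 37 C/5% CO2 before compound addition. Nonlytic NanoLuc luminescence from viable-cell prosubstrate reduction read repeatedly during 40 h treatment at 37 C.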

A short description of assay [13]: A CellTox Green Cytotoxicity Assay to monitor cytotoxicity in HEK293 cells - 40 hour (AID 1224871). Also: nearly all actives have a fitted effect of over 45% in size. Also: potency is read from the fitted curve at half-maximal effect. A digest of the protocol: as §1
For assay [14], the target named is Nuclear receptor subfamily 1 group I member 3 (Homo sapiens) (UniProt Q14994). The assay is described as follows: qHTS assay to identify small molecule antagonists of the constitutive androstane receptor (CAR) signaling pathway (AID 1224838). Also: nearly all actives have a fitted effect of over 40% in size. A digest of the protocol:
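Inhibition of CITCO-driven (50 nM final) CYP2B6 reporter expression is measured in HepG2 cells stably carrying hCAR. Fifteen compound concentrations are applied for 24 h at 37 C, followed by luciferase luminescence.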

Assay [15] addresses Thyrotropin receptor (Homo sapiens) (UniProt P16473). The assay is described as follows: qHTS assay to identify small molecule agonists of the thyroid stimulating hormone receptor (TSHR) signaling pathway (AID 1224843; calls by dose curve; also: nearly all actives have a fitted effect of over 45% in size). In a few lines: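 HEK293/TSHR, 800 cells/well; cpd 30 min RT; add cAMP-d2 + anti-cAMP-cryptate, 1 h RT; fluorescence read on plate reader. 15-pt titration, n=3.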

Assay [16] in a line: qHTS assay to identify small molecule agonists of the estrogen related receptor signaling pathway with the pleiotropic PPARgamma coactivator (PGC) from Tox21 10K library (AID 1224842). Also: nearly all actives have a fitted effect of over 15% in size. A digest of the protocol: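 PGC/ERR reporter cell line, 2,000 cells per well, incubated 6 h at 37 C before 23 nL compound in DMSO was added. After 18 h at 37 C, One-Glo luminescence read following 30 min at room temperature.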

Assay [17] can be described thus: qHTS assay to identify small molecule agonists of the estrogen related receptor (ERR) signaling pathway from Tox21 library (AID 1224849; calls by dose curve; also: nearly all actives have a fitted effect of over 15% in size). As to conditions: ERR reporter cell line, ONE-Glo luciferase, 18 h. A digest of the protocol: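 Luciferase activity in ERR pathway reporter cells served as the agonist readout; exposure lasted 18 h at 37 C, with ONE-Glo detection after 30 min at room temperature.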

Assay [18] can be described thus: qHTS RealTime-Glo MT Cell Viability Assay in HepG2 cells - 24 hour (AID 1224867). Also: nearly all actives have a fitted effect of over 50% in size. A digest of the protocol:
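Viability was tracked continuously by NanoLuc luminescence from prosubstrate reduced by living HepG2 cells, at successive time points over 40 h of compound exposure. Cells with reagent were preincubated 5 h at 37 °C before compound addition.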

Assay [19] in a line: qHTS assay to identify small molecule antagonists of the estrogen related receptor signaling pathway with the pleiotropic PPARgamma coactivator (PGC) from Tox21 10K library (AID 1224841; call rule not given here). A digest of the protocol: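 One-Glo luminescence, measured after half an hour at room temperature, quantified reporter output of PGC/ERR cells. These had been plated at 2,000 per well, incubated 6 h, dosed with compounds in DMSO, then kept 18 h at 37 C.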

Assay [20] in a line: qHTS assay to identify small molecule antagonists of the estrogen related receptor (ERR) signaling pathway from Tox21 library (AID 1224848). Also: nearly all actives have a fitted effect of over 50% in size. In a few lines:
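Compounds dissolved in DMSO are pin-transferred onto ERR reporter cells (2,000 per well) that have settled for 6 h at 37 C. Plates then incubate 18 h at 37 C before ONE-Glo luciferase reagent and a luminescence read 30 min later.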

A number with no mark means an inactive call. Inconclusive results are not listed. The source made the active and inactive calls. Unless noted, calls follow the shape of the dose curve; as a rule, active = well fitted curve in the direction sought with a large enough effect in the repeat runs; inconclusive = weak or mixed curves; inactive = no such curve, though single readings can be large; an effect the other way counts as inactive or inconclusive.
% is scaled to controls: 0 for no effect and ±100 for the full control effect.

Luciferin 4-monooxygenase (Photinus pyralis), sequence (P08659 whole entry, looked up): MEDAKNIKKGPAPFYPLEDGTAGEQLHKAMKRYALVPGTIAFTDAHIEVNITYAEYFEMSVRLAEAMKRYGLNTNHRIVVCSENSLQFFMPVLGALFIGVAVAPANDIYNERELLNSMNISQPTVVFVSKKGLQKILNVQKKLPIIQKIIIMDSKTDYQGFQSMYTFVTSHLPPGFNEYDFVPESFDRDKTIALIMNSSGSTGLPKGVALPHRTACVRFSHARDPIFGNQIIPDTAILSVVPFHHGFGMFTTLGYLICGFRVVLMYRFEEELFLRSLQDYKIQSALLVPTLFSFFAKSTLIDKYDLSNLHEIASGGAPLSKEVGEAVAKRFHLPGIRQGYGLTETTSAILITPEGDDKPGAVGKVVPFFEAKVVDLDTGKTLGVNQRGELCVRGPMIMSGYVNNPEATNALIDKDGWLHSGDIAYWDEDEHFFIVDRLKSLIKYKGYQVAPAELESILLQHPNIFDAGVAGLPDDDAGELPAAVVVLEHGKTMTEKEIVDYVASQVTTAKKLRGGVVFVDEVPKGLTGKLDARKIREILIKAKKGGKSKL
Thyrotropin receptor (Homo sapiens), sequence (P16473 whole entry, looked up): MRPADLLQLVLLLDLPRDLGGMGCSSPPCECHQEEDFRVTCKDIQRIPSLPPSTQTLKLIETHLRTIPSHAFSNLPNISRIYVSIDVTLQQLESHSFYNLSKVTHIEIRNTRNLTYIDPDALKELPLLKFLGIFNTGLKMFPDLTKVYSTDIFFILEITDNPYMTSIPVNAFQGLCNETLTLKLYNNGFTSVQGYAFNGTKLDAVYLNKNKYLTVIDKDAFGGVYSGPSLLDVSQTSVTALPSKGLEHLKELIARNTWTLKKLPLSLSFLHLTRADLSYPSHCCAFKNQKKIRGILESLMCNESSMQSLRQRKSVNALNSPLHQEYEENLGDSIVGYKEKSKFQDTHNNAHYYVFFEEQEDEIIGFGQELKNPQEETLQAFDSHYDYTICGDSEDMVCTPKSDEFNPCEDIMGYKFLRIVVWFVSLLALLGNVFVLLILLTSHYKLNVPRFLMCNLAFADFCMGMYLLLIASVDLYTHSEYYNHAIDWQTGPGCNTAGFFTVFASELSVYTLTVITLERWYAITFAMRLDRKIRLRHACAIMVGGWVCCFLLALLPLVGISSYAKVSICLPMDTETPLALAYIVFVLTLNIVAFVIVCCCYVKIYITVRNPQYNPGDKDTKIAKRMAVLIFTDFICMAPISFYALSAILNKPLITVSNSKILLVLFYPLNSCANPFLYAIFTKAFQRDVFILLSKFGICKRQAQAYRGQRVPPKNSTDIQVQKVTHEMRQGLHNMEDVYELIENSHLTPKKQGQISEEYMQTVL
Nuclear receptor subfamily 1 group I member 3 (Homo sapiens), sequence (Q14994 whole entry, looked up): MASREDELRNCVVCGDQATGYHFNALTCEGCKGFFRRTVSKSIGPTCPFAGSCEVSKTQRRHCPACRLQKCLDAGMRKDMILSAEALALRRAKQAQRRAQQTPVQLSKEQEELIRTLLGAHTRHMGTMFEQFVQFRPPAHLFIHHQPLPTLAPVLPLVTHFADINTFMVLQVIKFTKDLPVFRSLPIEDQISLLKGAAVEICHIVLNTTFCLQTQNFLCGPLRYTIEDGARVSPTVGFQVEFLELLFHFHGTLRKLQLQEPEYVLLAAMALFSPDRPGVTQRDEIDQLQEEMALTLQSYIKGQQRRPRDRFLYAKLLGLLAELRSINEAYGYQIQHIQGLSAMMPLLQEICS

Regarding `CCC(CC)(CC(=O)Nc1cccc(/C=C/c2nc(C3CCC3)cs2)c1)C(=O)O`, the Potency was 2.75 µM (active) in [1] and 23.7 µM (active) in [4]. Further, the Potency entry in assay [2], in [3], in [5], in assay [6], in assay [7] and in [8] was “inactive” each time. Also, the Potency result in [9], in assay [10], in assay [11], in [12] and in assay [13] was “inactive” throughout.
With `CC(C)(C)c1csc(-c2cc3cc(OCc4ccccc4CC(=O)O)ccc3o2)n1`, the Potency in [1] is 5.03 µM (active); in [10], 38.9 µM (active); in assay [13] it was 54.9 µM (active). The Potency entry in assay [2], in assay [3], in [14], in assay [5], in assay [15] and in assay [11] was “inactive” in each case. For the same molecule, the Potency result in assay [12] is “inactive”.
As to `CC[N+](CC)(CC)CCOC(=O)C(C1CCCC1)C1CCCC1`, the Potency result in assay [1], in assay [2], in assay [3], in [5], in assay [16] and in assay [6] was “inactive” throughout. Moreover, the Potency result in [7], in assay [8], in assay [9], in [18], in assay [11] and in [12] was “inactive” each time. The Potency result in [13] is “inactive”. In [17] (at 42.5 µM (top of the series)), the activity change, positive = activation is -21.2%.
`CN(C)C(=O)COC(=O)Cc1ccc(OC(=O)c2ccc(N=C(N)N)cc2)cc1`: the Potency entry in [1], in assay [2], in assay [3], in [5], in assay [19] and in [16] was “inactive” each time. In addition, the Potency entry in [15], in [6], in [7], in [8], in [9] and in [18] was “inactive” each time. For the same molecule, the Potency result in [10], in assay [12] and in assay [13] was “inactive” each time. Besides, the activity change, positive = activation in assay [17] (at 42.5 µM (top of the series)) was -1.22%.
In the case of `CCC(=O)C(=O)CC`, the Potency result in assay [1], in assay [2], in assay [3], in assay [4], in assay [5] and in [19] was “inactive” each time. For the same molecule, the Potency result in [16], in assay [15], in [6], in [7], in assay [9] and in [20] was “inactive” throughout. Also, the Potency result in assay [18], in assay [11], in assay [12] and in [13] was “inactive” in each case. The activity change, positive = activation in [17] (at 92.4 µM (top of the series)) was -15.7%.
Regarding `CC(C)(c1cc(Br)c(OCC(Br)CBr)c(Br)c1)c1cc(Br)c(OCC(Br)CBr)c(Br)c1` (stereo not drawn), the Potency entry in [1], in assay [2], in assay [3], in assay [5], in assay [19] and in assay [16] was “inactive” each time. The Potency result in [15], in [6], in assay [7], in assay [8], in assay [20] and in assay [18] was “inactive” each time. The Potency result in assay [10], in assay [11], in assay [12] and in assay [13] was “inactive” in each case. Also, in assay [17] (at 42.5 µM (top of the series)), the activity change, positive = activation is 2.35%.
For the molecule `Cc1c(N)cccc1C(F)(F)F`, the Potency entry in [1], in [2], in [3], in assay [5], in [19] and in assay [16] was “inactive” throughout. The Potency result in assay [15], in assay [6], in assay [7], in assay [9], in assay [18] and in assay [10] was “inactive” throughout. Also, the Potency entry in assay [11], in [12] and in assay [13] was “inactive” throughout. Also, in [17] (at 42.5 µM (top of the series)), the activity change, positive = activation is 6.86%.
